This is an account of results in the supplement of paper PMC10127200.

Experiment in all cases: Euclidean distance of Cell Painting phenotypic profile (signed KS, 77 features) to DMSO centroid (dimensionless distance); 5 or 10 uM (library dependent); higher = stronger phenotypic change vs DMSO (phenoactivity)
Conditions in all cases: 48 h

Assay [1] relates to 786-O. In short, it runs like this:
(§1)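 Phenoactivity is computed as Euclidean distance to the median vehicle profile. The profiles, drawn from 77 Harmony features scored as signed Kolmogorov-Smirnov statistics versus same-plate vehicle wells, were corrected for plate position, correlation-weighted and replicate-averaged at the top dose. Stained cells were imaged confocally at 20X (9 fields/well) after 48 h with library compounds at 10 or 5 uM, 0.1% DMSO final, in five cancer lines and a healthy fibroblast line.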

Assay [2] relates to A549. The method in brief: as §1
For assay [3], the system named is DU145. The method in brief: as §1
Assay [4] relates to FB. In short, it runs like this: as §1
In assay [5] the test system is HEPG2. In short, it runs like this: as §1
Assay [6] concerns OVCAR4. The method in brief:
as §1

Counter-ions that a name gives are not always drawn.

As to `O=C(O)CSCC(=O)NC1CCSC1=O` (stereo not drawn) [Erdosteine], the Euclidean distance in assay [1] was found to be 0.988; in assay [2], 1.09; in assay [3], 1.06; in assay [4], 1.07; in assay [5], 1.27; in assay [6], 1.1.

`O=C(O)/C=C/c1cnc[nH]1` [Urocanic acid]: the Euclidean distance in assay [1] came out at 1.13; in assay [2], 0.682; in assay [3], 0.798; in assay [4] it was 0.718; in assay [5], 0.554; in assay [6], 1.26.

Take `CCOC(=O)N1c2ccc(C(F)(F)F)cc2[C@@H](N(Cc2cc(C(F)(F)F)cc(C(F)(F)F)c2)C(=O)OC)C[C@H]1CC` [Torcetrapib]: the Euclidean distance in assay [1] was 1.3; in assay [2], 0.836; in assay [3], 1.01; in assay [4] it was 0.99; in assay [5] it was 0.467; in assay [6], 1.29.

Take `Cn1c(=O)c2c(ncn2CCO)n(C)c1=O` [Etofylline]: the Euclidean distance in assay [1] was found to be 1.39; in assay [2] it was 0.749; in assay [3] it was 1.18; in assay [4], 1.08; in assay [5], 0.452; in assay [6], 1.26.

As for `CCc1c(Cl)c(O)c(Cl)c(O)c1C(=O)O[C@H]1[C@H](O)[C@H](OC)[C@H](OC/C2=C\C=C\C[C@H](O)/C(C)=C/[C@H](CC)[C@@H](O[C@@H]3OC(C)(C)[C@@H](OC(=O)C(C)C)[C@H](O)[C@@H]3O)/C(C)=C/C(C)=C/C[C@@H]([C@@H](C)O)OC2=O)O[C@@H]1C` [Fidaxomicin], the Euclidean distance in assay [1] turned out to be 1.59; in assay [2], 1.88; in assay [3], 1.64; in assay [4], 1.94; in assay [5], 1.5; in assay [6], 1.68.

Regarding `Cc1cnc(NC(=O)Nc2cc(Br)c(C)cc2OC[C@@H]2CNCCO2)cn1`, the Euclidean distance came to 2.52 in assay [1]; 1.52 in assay [2]; 1.04 in assay [3]; 1.52 in assay [4]; 2.15 in assay [5]; 3.62 in assay [6].

Turning to `C=CC1=C(C(=O)O)N2C(=O)[C@@H](NC(=O)/C(=N\O)c3csc(N)n3)[C@H]2SC1` [Cefdinir], the Euclidean distance in assay [1] worked out at 0.892; in assay [2], 0.765; in assay [3], 2.48; in assay [4], 1.4; in assay [5], 1.17; in assay [6] it was 0.686.

`CCC[C@H](N[C@H]1CCc2cc(F)cc(F)c2C1)C(=O)Nc1cn(C(C)(C)CNCC(C)(C)C)cn1`: the Euclidean distance was determined as 1.07 in assay [1]; 1.25 in assay [2]; 0.825 in assay [3]; 0.705 in assay [4]; 1.07 in assay [5]; 2.26 in assay [6].

For the molecule `CCc1c2c(nc3ccc(O)cc13)-c1cc3c(c(=O)n1C2)COC(=O)[C@]3(O)CC`, the Euclidean distance in assay [1] came to 4.4; in assay [2], 4.38; in assay [3], 3.48; in assay [4], 4.61; in assay [5], 3.55; in assay [6], 3.46.

In the case of `O=C(Nc1ccc(Oc2ccc(Cl)cc2)c(Cl)c1)c1cc(I)cc(I)c1O` [Rafoxanide], the Euclidean distance in assay [1] stood at 1.36; in assay [2], 1.72; in assay [3], 1.23; in assay [4] it was 1.19; in assay [5], 1.44; in assay [6] it was 1.54.

As to `CCC(=O)Nc1cccc(Oc2nc(Nc3ccc(N4CCN(C)CC4)cc3OC)ncc2Cl)c1`, the Euclidean distance in assay [1] was found to be 1.62; in assay [2], 1.63; in assay [3], 0.903; in assay [4], 1.15; in assay [5] it was 1.61; in assay [6], 1.26.

As to `CN(CCN1CCC(OC(=O)Nc2ccccc2-c2ccccc2)CC1)C(=O)c1ccc(CN2CCC(C(N)=O)CC2)cc1` [Revefenacin], the Euclidean distance in assay [1] is 1.01; in assay [2], 1.27; in assay [3], 1.01; in assay [4] it was 1.33; in assay [5] it was 1.25; in assay [6], 1.44.

Turning to `COc1ccc(-c2ccc3cc(C(=O)O)ccc3c2)cc1C12CC3CC(CC(C3)C1)C2` [Adapalene], the Euclidean distance amounted to 1.76 in assay [1]; 2.58 in assay [2]; 1.39 in assay [3]; 2.18 in assay [4]; 1.73 in assay [5]; 2.03 in assay [6].

For `CCCC1CC(C(=O)NC(C(C)Cl)C2OC(SC)C(O)C(O)C2O)N(C)C1` (stereo not drawn) [Clindamycin alcoholate], the Euclidean distance in assay [1] turned out to be 1.37; in assay [2], 0.413; in assay [3], 1.04; in assay [4], 0.986; in assay [5], 1.01; in assay [6] it was 1.02.

On to `C=C1CC[C@H](O)C/C1=C/C=C1\CCC[C@]2(C)[C@@H]([C@H](C)/C=C/[C@H](C)C(C)C)CC[C@@H]12` [Vitamin D2], for which the Euclidean distance in assay [1] came out at 2.59; in assay [2] it was 0.759; in assay [3], 5.76; in assay [4], 1.38; in assay [5] it was 2.02; in assay [6] it was 2.05.

With `CC/C=C\C/C=C\C/C=C\C/C=C\C/C=C\C/C=C\CCC(=O)O` [Docosahexaenoic Acid], the Euclidean distance in assay [1] stood at 1.08; in assay [2] it was 0.581; in assay [3] it was 0.837; in assay [4] it was 1.06; in assay [5], 0.766; in assay [6], 1.1.

For the molecule `CC(C)Oc1ccc(-c2nc(-c3cccc4c3CC[C@@H]4NCCO)no2)cc1C#N` [Ozanimod (RPC1063)], the Euclidean distance in assay [1] was found to be 1.97; in assay [2], 1.08; in assay [3] it was 0.79; in assay [4], 1.6; in assay [5], 1.46; in assay [6] it was 1.68.

As to `Cc1cc(C(C)Nc2ccccc2)c2nc(N3CCOCC3)cc(=O)n2c1` (stereo not drawn), the Euclidean distance worked out at 1.4 in assay [1]; 1.16 in assay [2]; 1.61 in assay [3]; 1.62 in assay [4]; 1.29 in assay [5]; 2.37 in assay [6].

In the case of `CCCN1CCCC[C@H]1C(=O)Nc1c(C)cccc1C` [Ropivacaine HCl], the Euclidean distance in assay [1] was 0.76; in assay [2], 0.477; in assay [3] it was 0.895; in assay [4], 0.646; in assay [5] it was 0.469; in assay [6] it was 1.39.

Regarding `Cc1cc2c(cc1CC(=O)c1sccc1S(=O)(=O)Nc1onc(C)c1Cl)OCO2` [Sitaxentan sodium], the Euclidean distance in assay [1] was 0.839; in assay [2], 0.821; in assay [3], 0.942; in assay [4], 0.796; in assay [5] it was 0.95; in assay [6], 1.46.

For the molecule `Cc1nc(=O)c2cc(CN(C)c3ccc(C(=O)N[C@@H](CCC(=O)O)C(=O)O)s3)ccc2[nH]1` [Raltitrexed], the Euclidean distance was found to be 1.96 in assay [1]; 2.87 in assay [2]; 0.703 in assay [3]; 0.633 in assay [4]; 2.39 in assay [5]; 2.76 in assay [6].

For the molecule `CN1CCN(CCOc2cc(OC3CCOCC3)c3c(Nc4c(Cl)ccc5c4OCO5)ncnc3c2)CC1` [Saracatinib (AZD0530)], the Euclidean distance came out at 3.22 in assay [1]; 3.83 in assay [2]; 1.78 in assay [3]; 3.97 in assay [4]; 1.98 in assay [5]; 3.34 in assay [6].

On to `CC/C(=C(\c1ccccc1)c1ccc(OCCN(C)C)cc1)c1ccccc1` [Tamoxifen Citrate], for which the Euclidean distance in assay [1] was 1.05; in assay [2], 2.39; in assay [3], 1.36; in assay [4], 1.45; in assay [5], 1.5; in assay [6], 1.36.
